Among the data in article PMC7819943, “Rice protein-binding microarrays: a tool to detect cis-acting elements near promoter regions in rice” are binding signal values, retold here.

The full ranking holds about 35,000 sequences; the median of “fluorescence intensity (a.u.)” is about 10,000, and the highest 2% start at about 52,000. The sample as a whole holds a higher share of the highest values than the screen did.

In the experiment the target is T1, OsWOX13 (Oryza sativa, UniProt Q5QMM3 1-267).
T1 sequence: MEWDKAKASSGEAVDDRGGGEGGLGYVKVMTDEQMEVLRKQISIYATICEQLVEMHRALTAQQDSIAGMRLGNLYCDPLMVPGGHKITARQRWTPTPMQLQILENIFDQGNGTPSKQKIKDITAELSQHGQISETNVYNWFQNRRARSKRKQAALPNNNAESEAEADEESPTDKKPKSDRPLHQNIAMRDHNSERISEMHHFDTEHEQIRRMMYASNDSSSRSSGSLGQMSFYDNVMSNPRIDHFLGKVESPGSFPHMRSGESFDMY
Description: protein-binding microarray (RPBM); PBS, 2% BSA, 51.3 ng/ul salmon testes DNA, 50 uM zinc acetate, 200 nM TF, 25 C, 1 h; high values mean tight binding. Conditions: protein: recombinant; tags: N-terminal polyhistidine and DsRed monomer fusion (pET32a); label: CyDye5-dUTP incorporated in the synthesized complementary strand; 3' TTTTT single-stranded linker to array surface; dsDNA, one strand shown. In outline:
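For the binding signal, per-feature fluorescence intensity was read in arbitrary units on an Axon 4000B scanner. Before scanning, a 2% BSA-blocked custom Agilent array made double-stranded with Cy5-dUTP was washed after 1 h at 25 °C with 200 nM protein and 50 µM zinc acetate. The proteins were Ni–NTA-purified transcription factors with N-terminal polyhistidine and DsRed fusions, expressed in E. coli BL21-CodonPlus.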
For the sequence “AAGAGATTGGAATCGGGCGTACCGGAGAACTTTGGAGATGCGGAGTCACCTAGTGCAG”, the binding signal was 12100 fluorescence intensity (a.u.).
As for “TGCTAATGACTGATTAATTAGGCTTAATAAATTCGTCTTGCGGAGTCACCTAGTGCAG”, the binding signal is 35300 fluorescence intensity (a.u.).
Consider “TGTTACTAATTTATTTGGAGGCTTCATGGTTGACCTATTGCGGAGTCACCTAGTGCAG”, for which the binding signal was 3440 fluorescence intensity (a.u.).
For the sequence “TCCGATTGATTACCTTCTATAAATACCTCACCCCACCCCTCGGAGTCACCTAGTGCAG”, the binding signal was 57600 fluorescence intensity (a.u.).
As for “ATTGATTTACGGGATTGAAGTTAGTATAATTACATGTAAGCGGAGTCACCTAGTGCAG”, the binding signal is 53600 fluorescence intensity (a.u.).
To “TGGCCAAATTCTGTCAATTGCATTTGATGGAGCTGGGCTTCGGAGTCACCTAGTGCAG” belongs 11200 fluorescence intensity (a.u.).
To “GCTCTATCACAAAATAAACTAGAGTTATGAAGCTGGATTTCGGAGTCACCTAGTGCAG” belongs 4850 fluorescence intensity (a.u.); to “TGTCACATCACATCGATCATTGATTTCACTTTGATTCCTCCGGAGTCACCTAGTGCAG”, 5220 fluorescence intensity (a.u.); to “CCAACTAATCATGCTTAGTTAGCAATTAAGCCATAAACAACGGAGTCACCTAGTGCAG”, 9180 fluorescence intensity (a.u.).
To “TTGATTGCAGATCAAATGCATGCAATAAGAATGGAGATGGCGGAGTCACCTAGTGCAG” belongs 19600 fluorescence intensity (a.u.); to “TTCACGCTTGATTGGGCTGGGATTAAGGCCCATTTATACACGGAGTCACCTAGTGCAG”, 23500 fluorescence intensity (a.u.); to “CTTACCTGCTTTAATTTATGCATAATGTTGCTTCATAAACCGGAGTCACCTAGTGCAG”, 6090 fluorescence intensity (a.u.).
Turning to “TCACAAAATAATTAACTTTAAAATTAAATTTTAGCAGCAGCGGAGTCACCTAGTGCAG”, the binding signal is 15100 fluorescence intensity (a.u.).
In the case of “TGCTAATTGGGGATTTTCACATTCATGCTGTGTTAGCAGGCGGAGTCACCTAGTGCAG”, the binding signal was 54700 fluorescence intensity (a.u.).
In the case of “CCAAATGGGACAAAAGATTGAAAAGAAAACTGACAGCCGCCGGAGTCACCTAGTGCAG”, the binding signal was 13900 fluorescence intensity (a.u.).
As for “AGCTGTTCCAATTATGAACTCACTAACTTTACATAGAGGTCGGAGTCACCTAGTGCAG”, the binding signal is 3650 fluorescence intensity (a.u.).
To “CCTGACAGGTCATCTCCTGATTGAAACCAAAATGTTGGATCGGAGTCACCTAGTGCAG” belongs 60700 fluorescence intensity (a.u.); to “ATTAACCAGTATTAATAATTGAGGGACGTTGTATACTGGGCGGAGTCACCTAGTGCAG”, 20500 fluorescence intensity (a.u.); to “GCATTTGCTAATGATGGATTAATTAGGCTTAATAGATTCGCGGAGTCACCTAGTGCAG”, 11800 fluorescence intensity (a.u.).
With “ATAATAATTGATAGGTAACCATGATTATCGATAAAACCATCGGAGTCACCTAGTGCAG” the figure was 59000 fluorescence intensity (a.u.); with “ACCTTAAATTTGTAGTTGATTTTAGGGTTTTCTCATTGAACGGAGTCACCTAGTGCAG”, 27700 fluorescence intensity (a.u.).
Consider “TGGAACATTGTTGATTGGCGAGCTGGCACGCATGCTAGGTCGGAGTCACCTAGTGCAG”, for which the binding signal was 18600 fluorescence intensity (a.u.).
Consider “GCTAAATTCCTATCAAATTCAAGTTTAACACATTACTGCGCGGAGTCACCTAGTGCAG”, for which the binding signal is 13100 fluorescence intensity (a.u.).
For the sequence “AGTATAATGACTGTTAGATCTCCATAAAACTGGCCACAAACGGAGTCACCTAGTGCAG”, the binding signal was 3510 fluorescence intensity (a.u.).
As to “GCGTAATTAGGCGGAGAGATTATAGGGAGAGAGATCGCGACGGAGTCACCTAGTGCAG”, the binding signal is 16700 fluorescence intensity (a.u.).
On to “TGTTAATCTTGCTGATTTTGTTATTGATTTTAATGCTATGCGGAGTCACCTAGTGCAG”, for which the binding signal was 17300 fluorescence intensity (a.u.).
With “AGCTAATTTATGCATGCATGGATTCCGATGGAGGAGCTGTCGGAGTCACCTAGTGCAG” the figure was 19400 fluorescence intensity (a.u.).
Regarding “ACGGATTAATTAGGCTTAATAAATTTGCCTCGCGGTTTCTCGGAGTCACCTAGTGCAG”, the binding signal was 39200 fluorescence intensity (a.u.).
On to “GAGTAATTACTAATTAGCTGGTACACTCAATCCAGTACGGCGGAGTCACCTAGTGCAG”, for which the binding signal was 59000 fluorescence intensity (a.u.).
Take “AAAATAAATAAATAAATTTGGTAACATTGATTAATTAGGACGGAGTCACCTAGTGCAG”: the binding signal was 21200 fluorescence intensity (a.u.).
For “GTTAATTGATTAGCAAAAGGTACTATACATATATTCTTTTCGGAGTCACCTAGTGCAG”, the binding signal was 33800 fluorescence intensity (a.u.).
Take “CCGTGCTGCATGATTGACCAAACAGACCATGTTGGTTTTGCGGAGTCACCTAGTGCAG”: the binding signal was 29000 fluorescence intensity (a.u.).
With “TCTGATTGAACGAGTTTACAGATTGAGAAAGCACGCGTCACGGAGTCACCTAGTGCAG” the figure was 53800 fluorescence intensity (a.u.); with “TTAGTGCTTAAATGATTAATCTATGGTCTAAATTATCTTTCGGAGTCACCTAGTGCAG”, 7610 fluorescence intensity (a.u.).
Consider “GGGCATAAATTTTGGTGATTTTCGGTTTTCTGAAGTTCCTCGGAGTCACCTAGTGCAG”, for which the binding signal is 7130 fluorescence intensity (a.u.).
For the sequence “CCAAATTAAGCCATTAATTAATAAAACAATATCATTAGGACGGAGTCACCTAGTGCAG”, the binding signal was 28900 fluorescence intensity (a.u.).
With “TCTATAAATTGGCCTAGTACCTGGAAAGTGAAATCTGCCACGGAGTCACCTAGTGCAG”, the binding signal was 7920 fluorescence intensity (a.u.).
Regarding “GTCGATAAATTATTCGCGGCACAATTATTTGTGCCCCATTCGGAGTCACCTAGTGCAG”, the binding signal was 5580 fluorescence intensity (a.u.).
For the sequence “AAGCAAATCTCTAGATAGATAGATAGATGGATGGATGGATCGGAGTCACCTAGTGCAG”, the binding signal is 10800 fluorescence intensity (a.u.).
Take “TTATTAATTATCATATTAGTAGTAGTAGTAGTAGCTAGGCCGGAGTCACCTAGTGCAG”: the binding signal is 34100 fluorescence intensity (a.u.).
As for “TGCGAAATTTAGCGTGAGAAATTAAGTGATTGATTGAGAGCGGAGTCACCTAGTGCAG”, the binding signal is 26900 fluorescence intensity (a.u.).
Consider “GATTTAATGGATCACCTGCTATTACAGATTCCTTCAGTTGCGGAGTCACCTAGTGCAG”, for which the binding signal was 4210 fluorescence intensity (a.u.).
